From PubChem BioAssay (EPA / NIEHS)
Active and inactive are the calls of the source. How the source made its calls: active means hit-call score of the fitted dose curve at least 0.9, where 1 is the maximum; inactive means score below 0.9.

Legend:
Conditions in all cases: mRNA level, 48 h; actives raise or lower the signal
[1] = read-out: 3-Hydroxy-3-Methylglutaryl-CoA Synthase 2 (HMGCS2), HMGCS2 (gene 3158); test: LTEA_HepaRG_HMGCS2: Life Technologies and Expression Analysis (LTEA) Assay for 3-Hydroxy-3-Methylglutaryl-CoA Synthase 2 (HMGCS2) using HepaRG (AID 2283504)
How it was run: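 This steatosis marker was read as HMGCS2 mRNA change in HepaRG cells treated 48 h with up to 100 uM chemical. Normalisation used housekeeping genes; activity in either direction was fitted relative to 0.5% DMSO vehicle.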

[2] = read-out: Insulin Like Growth Factor 1 (IGF1), IGF1 (gene 3479); test: LTEA_HepaRG_IGF1: Life Technologies and Expression Analysis (LTEA) Assay for Insulin Like Growth Factor 1 (IGF1) using HepaRG (AID 2283506)
How it was run: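 qRT-PCR readout of IGF1 mRNA, normalized to three housekeeping genes, after 48 h chemical exposure of HepaRG cells. Concentrations: 8-point half-log series, top 100 uM, 0.5% DMSO vehicle. Gain or loss fitted against DMSO baseline.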

[3] = read-out: Interleukin 6 (IL6), IL6 (gene 3569); test: LTEA_HepaRG_IL6: Life Technologies and Expression Analysis (LTEA) Assay for Interleukin 6 (IL6) using HepaRG (AID 2283509)
How it was run: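 qRT-PCR read-out of IL6 transcript, normalized to three housekeeping genes, after 48 h chemical exposure of HepaRG cells; 8-point half-log series, top 100 uM, 0.5% DMSO vehicle. Bidirectional curve fitting against DMSO baseline.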

[4] = read-out: Potassium channel subfamily K member 1 (KCNK1), KCNK1 (gene 3775); test: LTEA_HepaRG_KCNK1: Life Technologies and Expression Analysis (LTEA) Assay for Potassium channel subfamily K member 1 (KCNK1) using HepaRG (AID 2283511)
How it was run: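 HepaRG, 48 h exposure, 8-pt half-log series top 100 uM, 0.5% DMSO vehicle, duplicates. Readout: KCNK1 transcript by qRT-PCR (Fluidigm array), housekeeping-normalized; bidirectional curve fit relative to DMSO baseline.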

[5] = read-out: Keratin 19 (KRT19), KRT19 (gene 3880); test: LTEA_HepaRG_KRT19: Life Technologies and Expression Analysis (LTEA) Assay for Keratin 19 (KRT19) using HepaRG (AID 2283512)
How it was run: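 Readout is qRT-PCR of KRT19 mRNA, normalized to ACTB, GAPDH and POLR2A, from HepaRG cells treated 48 h with eight-point half-log dilutions topping at 100 uM. Activity in either direction is scored relative to 0.5% DMSO vehicle.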

[6] = read-out: JUN Transcription Factor, JUN (gene 3725); test: LTEA_HepaRG_JUN: Life Technologies and Expression Analysis (LTEA) Assay for JUN Transcription Factor using HepaRG (AID 2283513)
How it was run: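 HepaRG, 48 h exposure, 8-pt half-log series top 100 uM, 0.5% DMSO, duplicate. JUN mRNA by qRT-PCR (Fluidigm), housekeeping-normalized (ACTB/GAPDH/POLR2A); bidirectional curve fit vs DMSO baseline.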

[7] = read-out: Lipase C (LIPC), LIPC (gene 3990); test: LTEA_HepaRG_LIPC: Life Technologies and Expression Analysis (LTEA) Assay for Lipase C (LIPC) using HepaRG (AID 2283514)
How it was run: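 HepaRG, 48 h exposure, 8-pt half-log series from 100 uM in 0.5% DMSO, duplicates. Readout: LIPC mRNA by Fluidigm qRT-PCR, housekeeping-normalized (ACTB/GAPDH/POLR2A). Gain or loss fitted bidirectionally against DMSO baseline.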

[8] = read-out: Lipoprotein lipase (LPL), LPL (gene 4023); test: LTEA_HepaRG_LPL: Life Technologies and Expression Analysis (LTEA) Assay for Lipoprotein lipase (LPL) using HepaRG (AID 2283515)
How it was run: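 HepaRG, 48 h exposure, 8-pt half-log dilutions from 100 uM, 0.5% DMSO vehicle, duplicates; qRT-PCR (Fluidigm array) of LPL mRNA vs housekeeping genes; bidirectional curve fit relative to DMSO baseline.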

[9] = read-out: MicroRNA 122 (MIR122), gene 406906; test: LTEA_HepaRG_MIR122: Life Technologies and Expression Analysis (LTEA) Assay for MicroRNA 122 (MIR122) using HepaRG (AID 2283516); further: the transcript read is the microRNA miR-122
How it was run: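 qRT-PCR read-out (TaqMan, Fluidigm array), normalized to three housekeeping genes; HepaRG cells dosed 48 h at 8 concentrations up to 100 uM in 0.5% DMSO, duplicate; gain or loss fitted against DMSO baseline.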

[10] = read-out: matrix metalloproteinase-10 (MMP10), MMP10 (gene 4319); test: LTEA_HepaRG_MMP10: Life Technologies and Expression Analysis (LTEA) Assay for matrix metalloproteinase-10 (MMP10) using HepaRG (AID 2283517)
How it was run: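 Transcript levels come from Fluidigm qRT-PCR normalized to three housekeeping genes, with curves fitted bidirectionally against 0.5% DMSO. Human HepaRG cells were dosed for 48 hours at concentrations up to 100 uM.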

MYC, MYC (gene 4609) = test: LTEA_HepaRG_MYC: Life Technologies and Expression Analysis (LTEA) Assay for MYC using HepaRG (AID 2283518)
How it was run: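 Expression changes were scored by TaqMan qRT-PCR with ACTB, GAPDH and POLR2A normalization. Cultures in serum-free induction medium received duplicate 8-point concentration series, highest 100 uM, for 48 h; DMSO (0.5%) served as baseline.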

[11] = read-out: matrix metalloproteinase-3 (MMP3), MMP3 (gene 4314); test: LTEA_HepaRG_MMP3: Life Technologies and Expression Analysis (LTEA) Assay for matrix metalloproteinase-3 (MMP3) using HepaRG (AID 2283519)
How it was run: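 qRT-PCR read-out of MMP3 mRNA (normalised to three housekeeping genes) in HepaRG liver cells after 48 h chemical exposure; 8-point half-log series, top 100 uM, 0.5% DMSO vehicle. Bidirectional curve fitting against DMSO baseline.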

[12] = read-out: Nuclear factor NF-kappa-B p105 subunit (Homo sapiens) (UniProt P19838); test: LTEA_HepaRG_NFKB1: Life Technologies and Expression Analysis (LTEA) Assay for Nuclear Factor Kappa B Subunit 1 (NFKB1) using HepaRG (AID 2283521);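 further: differentiated human HepaRG liver cells in serum-free induction medium; TaqMan qRT-PCR transcript normalised to ACTB GAPDH and POLR2A housekeeping genes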
How it was run: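 Human HepaRG cells receive eight half-log concentrations, highest 100 uM, for 48 h. NFKB1 expression is then quantified by qRT-PCR and analysed for up- or down-regulation relative to 0.5% DMSO vehicle.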

[13] = read-out: Protein phosphatase 2A (PPP2R4), PTPA (gene 5524); test: LTEA_HepaRG_PPP2R4: Life Technologies and Expression Analysis (LTEA) Assay for Protein phosphatase 2A (PPP2R4) using HepaRG (AID 2283522)
How it was run: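 HepaRG, 48 h exposure, 8-pt half-log series from 100 uM, 0.5% DMSO vehicle, duplicates. Readout: PPP2R4 mRNA, Fluidigm qRT-PCR, housekeeping-normalized. Bidirectional curve fit vs DMSO baseline.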

[14] = read-out: Phosphatase and tensin (PTEN), PTEN (gene 5728); test: LTEA_HepaRG_PTEN: Life Technologies and Expression Analysis (LTEA) Assay for Phosphatase and tensin (PTEN) using HepaRG (AID 2283523)
How it was run: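 HepaRG, 48 h exposure, 8-pt half-log series from 100 uM top, 0.5% DMSO vehicle, duplicates. Readout: Fluidigm qRT-PCR of PTEN transcript; housekeeping normalization (ACTB, GAPDH, POLR2A). Gain or loss fitted relative to DMSO baseline.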

[15] = read-out: Intercellular Adhesion Molecule 1 (ICAM1), ICAM1 (gene 3383); test: LTEA_HepaRG_ICAM1: Life Technologies and Expression Analysis (LTEA) Assay for Intercellular Adhesion Molecule 1 (ICAM1) using HepaRG (AID 2283507)
How it was run: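 Using the human liver line HepaRG, compounds are tested in duplicate over 48 h at concentrations up to 100 uM. Expression is determined by TaqMan qRT-PCR, normalized to endogenous controls, and analysed relative to 0.5% DMSO vehicle.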

[16] = read-out: Paternally Expressed 10 (PEG10), PEG10 (gene 23089); test: LTEA_HepaRG_PEG10: Life Technologies and Expression Analysis (LTEA) Assay for Paternally Expressed 10 (PEG10) using HepaRG (AID 2283520);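 further: differentiated HepaRG human liver cells in serum-free induction medium with 0.5% DMSO; PEG10 transcript by qRT-PCR normalised to ACTB GAPDH and POLR2A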
How it was run: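 qRT-PCR read-out: PEG10 mRNA normalised to three housekeeping genes, fitted bidirectionally against 0.5% DMSO vehicle. HepaRG cells received test chemicals for 48 h in serum-free induction medium, 8 points, top 100 uM, half-log steps.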

[17] = read-out: Interleukin 6 Receptor (IL6R), IL6R (gene 3570); test: LTEA_HepaRG_IL6R: Life Technologies and Expression Analysis (LTEA) Assay for Interleukin 6 Receptor (IL6R) using HepaRG (AID 2283510)
How it was run: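 HepaRG, 48 h exposure, 8-pt half-log series, top 100 uM, 0.5% DMSO vehicle, duplicates. Read-out: TaqMan qRT-PCR of IL6R transcript, housekeeping-gene normalized. Gain or loss fitted relative to DMSO baseline.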

Nuclear factor NF-kappa-B p105 subunit (Homo sapiens), sequence (P19838 whole entry, looked up): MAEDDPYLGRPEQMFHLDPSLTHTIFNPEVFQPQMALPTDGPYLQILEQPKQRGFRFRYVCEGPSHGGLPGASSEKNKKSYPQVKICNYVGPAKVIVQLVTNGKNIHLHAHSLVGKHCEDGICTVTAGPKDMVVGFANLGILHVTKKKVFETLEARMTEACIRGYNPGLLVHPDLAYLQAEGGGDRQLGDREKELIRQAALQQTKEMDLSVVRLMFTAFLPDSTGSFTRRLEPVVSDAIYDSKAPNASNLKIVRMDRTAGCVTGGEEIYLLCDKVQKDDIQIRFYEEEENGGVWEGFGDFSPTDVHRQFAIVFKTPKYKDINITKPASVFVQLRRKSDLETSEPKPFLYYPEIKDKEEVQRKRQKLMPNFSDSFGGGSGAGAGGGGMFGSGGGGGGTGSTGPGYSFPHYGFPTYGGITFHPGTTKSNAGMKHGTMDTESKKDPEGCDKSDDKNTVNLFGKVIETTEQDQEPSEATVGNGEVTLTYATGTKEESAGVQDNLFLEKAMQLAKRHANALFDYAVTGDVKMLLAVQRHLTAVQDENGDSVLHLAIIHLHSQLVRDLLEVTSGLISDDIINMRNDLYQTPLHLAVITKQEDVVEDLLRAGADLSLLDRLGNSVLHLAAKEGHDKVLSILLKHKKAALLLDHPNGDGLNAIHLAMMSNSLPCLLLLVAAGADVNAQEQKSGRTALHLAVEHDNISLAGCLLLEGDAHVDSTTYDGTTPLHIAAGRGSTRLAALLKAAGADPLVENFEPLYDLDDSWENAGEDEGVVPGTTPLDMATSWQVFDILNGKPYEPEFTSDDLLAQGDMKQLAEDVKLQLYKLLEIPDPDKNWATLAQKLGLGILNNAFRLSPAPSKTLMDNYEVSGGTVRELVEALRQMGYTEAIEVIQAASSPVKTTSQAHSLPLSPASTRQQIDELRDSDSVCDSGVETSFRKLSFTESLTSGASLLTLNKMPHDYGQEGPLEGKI

Structure (SMILES): CCOCCOCCOCCO
- outcome [1]: inactive
- outcome [2]: inactive
- outcome [3]: inactive
- outcome [4]: inactive
- outcome [5]: inactive
- outcome [6]: inactive
- outcome [7]: inactive
- outcome [8]: inactive
- outcome [9]: inactive
- outcome [10]: inactive
- outcome (MYC, MYC (gene 4609)): inactive
- outcome [11]: inactive
- outcome [12]: inactive
- outcome [13]: inactive
- outcome [14]: inactive

Structure (SMILES): O=C(NS(=O)(=O)/C=C/c1ccccc1)c1ccc(F)cc1Cl
- AC50 [1]: 27.9 µM (active)
- AC50 [2]: 8.33 µM (active)
- outcome [15]: inactive
- outcome [3]: inactive
- outcome [4]: inactive
- outcome [5]: inactive
- outcome [6]: inactive
- outcome [7]: inactive
- outcome [8]: inactive
- outcome [10]: inactive
- outcome (MYC, MYC (gene 4609)): inactive
- AC50 [16]: 21.3 µM (active)
- outcome [12]: inactive
- outcome [13]: inactive
- outcome [14]: inactive

Structure (SMILES): CC1(C)C(=O)N(Br)C(=O)N1Br
- outcome [1]: inactive
- outcome [2]: inactive
- outcome [15]: inactive
- outcome [3]: inactive
- outcome [17]: inactive
- outcome [4]: inactive
- outcome [5]: inactive
- outcome [6]: inactive
- outcome [7]: inactive
- outcome [8]: inactive
- outcome [10]: inactive
- outcome (MYC, MYC (gene 4609)): inactive
- outcome [13]: inactive
- outcome [14]: inactive

Structure (SMILES): COc1ccc(/C=C/S(=O)(=O)NC(=O)c2ccc(C)cc2Cl)cc1
- outcome [1]: inactive
- outcome [2]: inactive
- outcome [3]: inactive
- outcome [17]: inactive
- outcome [4]: inactive
- outcome [5]: inactive
- outcome [6]: inactive
- outcome [7]: inactive
- outcome [8]: inactive
- outcome [10]: inactive
- outcome (MYC, MYC (gene 4609)): inactive
- AC50 [16]: 75.3 µM (active)
- outcome [12]: inactive
- AC50 [13]: 0.11 µM (active)
- outcome [14]: inactive
